Laboratory results: PubChem BioAssay (NCATS)
Inconclusive results are not listed. A call without a number means that no potency is given here. The source made the active and inactive calls. Calls follow the shape of the dose curve; as a rule, active = well fitted inhibition curve with a large enough effect; inconclusive = small, poorly fitted or top-dose-only effect; inactive = flat fitted curve, though single readings scatter.

Test system: C2A
Test: qHTS profiling for inhibitors of Plasmodium falciparum proliferation (AID 504749); also: nearly all actives have a fitted effect of over 60% in size
Settings: P. falciparum in erythrocytes, SYBR Green DNA, 72 h; series mostly up to 28.7 µM
Outline: (§1)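 P. falciparum-infected erythrocytes (0.3% parasitemia, 2.5% hematocrit) incubated with compound 72 h at 37 C, 5% CO2. Parasite DNA detected by SYBR Green after lysis, overnight at room temperature; normalised to 0.29 uM artemisinin and DMSO.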
Potency is read from the fitted curve at half-maximal effect.

| Structure (SMILES) | Potency |
| --- | --- |
| Cc1cc(-c2ccc(N=Nc3c(S(=O)(=O)O)cc4cc(S(=O)(=O)O)cc(N)c4c3O)c(C)c2)ccc1N=Nc1c(S(=O)(=O)O)cc2cc(S(=O)(=O)O)cc(N)c2c1O | inactive |
| CCOC(=O)Cc1ccc(-c2ccccc2)cc1 | inactive |
| C[C@H](CCC(=O)O)[C@H]1CC[C@H]2[C@@H]3CC[C@@H]4C[C@H](O)CC[C@]4(C)[C@H]3C[C@H](O)[C@]12C | inactive |
| CNC(=O)c1c(I)c(C(=O)NCC(=O)Nc2c(I)c(C(=O)O)c(I)c(C(=O)NCCO)c2I)c(I)c(N(C)C(C)=O)c1I | inactive |
| S=C1SCN(Cc2ccccc2)CN1Cc1ccccc1 | inactive |
| O=P(O)(O)OP(=O)(O)O | inactive |
| OC/C=C/c1ccccc1 | inactive |
| O=C1c2ccccc2C(=O)C1c1ccc(Cl)cc1 | inactive |
| CC(=O)Oc1cccc2c1C(=O)c1c(OC(C)=O)cc(C(=O)O)cc1C2=O | inactive |
| CC[C@H]1OC(=O)[C@H](C)[C@@H](O[C@H]2C[C@@](C)(OC)[C@@H](O)[C@H](C)O2)C(C)[C@@H](O[C@@H]2O[C@H](C)C[C@H](N(C)C)[C@@H]2O)[C@](C)(OC)C[C@@H](C)C(=O)[C@H](C)[C@@H](O)[C@]1(C)O (stereo partly drawn) | inactive |
| O=C(c1cc2ccccc2o1)N1CCN(Cc2ccccc2)CC1 | inactive |
| CCCCCCCCCCCCCCCCCC[N+](C)(C)CCC[Si](OC)(OC)OC | inactive |
| CC(=O)Nc1ccc(NC(=S)NC(=O)c2ccc(C(C)(C)C)cc2)cc1 | inactive |
| CC(=O)Nc1c(I)c(C(=O)O)c(I)c(N(C)C(C)=O)c1I | inactive |
| CC[C@H]1OC(=O)[C@H](C)[C@@H](O[C@H]2C[C@@](C)(OC)[C@@H](O)[C@H](C)O2)[C@H](C)[C@@H](O[C@@H]2O[C@H](C)C[C@H](N(C)C)[C@H]2O)[C@](C)(O)C[C@@H](C)CN(C)[C@H](C)[C@@H](O)[C@]1(C)O | 4.47 µM (active) |
| O=C1c2ccccc2CN2C(=O)c3ccccc3CN12 | inactive |
| CC(C)CCCCCCc1ccc(O)cc1 | inactive |
| N[C@@H](Cc1cc(I)c(Oc2ccc(O)c(I)c2)c(I)c1)C(=O)O | inactive |
| O=C(Nc1ccc(O)cc1)c1ccccc1O | inactive |
| C#C[C@]1(O)CC[C@@H]2[C@H]3CCC4=CC(=O)CC[C@H]4[C@H]3C(=C)C[C@@]21CC | inactive |
| OCc1ccccc1 | inactive |
| COc1ccc2nc(NC(=O)Nc3ccccc3)sc2c1 | inactive |
| O=C(OCc1ccccc1)c1cccnc1 | inactive |

Test system: CP185
Test: as above
Settings: P. falciparum in erythrocytes, SYBR Green DNA, 72 h; series mostly up to 28.7 µM
Outline: as §1

| Structure (SMILES) | Potency |
| --- | --- |
| CCOC(=O)Cc1ccc(-c2ccccc2)cc1 | inactive |
| CC(=O)c1ccc2c(c1)N(CCCN1CCN(CCO)CC1)c1ccccc1S2 | 10 µM (active) |
| C[C@H](CCC(=O)O)[C@H]1CC[C@H]2[C@@H]3CC[C@@H]4C[C@H](O)CC[C@]4(C)[C@H]3C[C@H](O)[C@]12C | inactive |
| CNC(=O)c1c(I)c(C(=O)NCC(=O)Nc2c(I)c(C(=O)O)c(I)c(C(=O)NCCO)c2I)c(I)c(N(C)C(C)=O)c1I | inactive |
| S=C1SCN(Cc2ccccc2)CN1Cc1ccccc1 | inactive |
| Nc1ccc(N=Nc2ccccc2)c(N)n1 | inactive |
| O=P(O)(O)OP(=O)(O)O | inactive |
| OC/C=C/c1ccccc1 | inactive |
| O=C1c2ccccc2C(=O)C1c1ccc(Cl)cc1 | inactive |
| CC(=O)Oc1cccc2c1C(=O)c1c(OC(C)=O)cc(C(=O)O)cc1C2=O | inactive |
| CC[C@H]1OC(=O)[C@H](C)[C@@H](O[C@H]2C[C@@](C)(OC)[C@@H](O)[C@H](C)O2)C(C)[C@@H](O[C@@H]2O[C@H](C)C[C@H](N(C)C)[C@@H]2O)[C@](C)(OC)C[C@@H](C)C(=O)[C@H](C)[C@@H](O)[C@]1(C)O (stereo partly drawn) | inactive |
| CCCCCCCCCCCCCCCCCC[N+](C)(C)CCC[Si](OC)(OC)OC | inactive |
| CC(=O)Nc1ccc(NC(=S)NC(=O)c2ccc(C(C)(C)C)cc2)cc1 | inactive |
| CC(=O)Nc1c(I)c(C(=O)O)c(I)c(N(C)C(C)=O)c1I | inactive |
| c1ccc2c(c1)Sc1ccccc1N2CCN1CCCC1 | 10 µM (active) |
| NC(N)=NCC1COc2ccccc2O1 (stereo not drawn) | inactive |
| CC[C@H]1OC(=O)[C@H](C)[C@@H](O[C@H]2C[C@@](C)(OC)[C@@H](O)[C@H](C)O2)[C@H](C)[C@@H](O[C@@H]2O[C@H](C)C[C@H](N(C)C)[C@H]2O)[C@](C)(O)C[C@@H](C)CN(C)[C@H](C)[C@@H](O)[C@]1(C)O | 5.01 µM (active) |
| O=C1c2ccccc2CN2C(=O)c3ccccc3CN12 | inactive |
| CC(C)CCCCCCc1ccc(O)cc1 | inactive |
| N[C@@H](Cc1cc(I)c(Oc2ccc(O)c(I)c2)c(I)c1)C(=O)O | inactive |
| O=C(Nc1ccc(O)cc1)c1ccccc1O | inactive |
| C#C[C@]1(O)CC[C@@H]2[C@H]3CCC4=CC(=O)CC[C@H]4[C@H]3C(=C)C[C@@]21CC | inactive |
| OCc1ccccc1 | inactive |
| COc1ccc2nc(NC(=O)Nc3ccccc3)sc2c1 | inactive |
| O=C(OCc1ccccc1)c1cccnc1 | inactive |
